A short description of assay [1]: ATG_CRE_CIS: Attagene CIS-FACTORIAL HepG2 Assay for human cAMP Responsive Element (CRE) binding protein 3 (AID 2282926). The following applies: HepG2 CRE cis-reporter, Attagene multiplexed mRNA; actives raise or lower the signal. The method, boiled down: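 Endogenous transcription factor activity read via CRE-regulated reporter transcripts in transfected HepG2 cells. After 24 h exposure, RNA was reverse-transcribed, amplified, fluorescently labelled and sized by capillary electrophoresis; gain or loss fitted against DMSO.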

The nature of assay [2]: ATG_CMV_CIS: Attagene CIS-FACTORIAL HepG2 Assay for human CMV (Internal Marker) (AID 2282928).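 Further: endpoint acts as a background internal control marker rather than a target.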 The following applies: HepG2 CMV promoter reporter, transcription factor profiling; actives raise or lower the signal. In a few lines:
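24 h chemical treatment, HepG2 with transient multi-reporter transfection; RNA → oligo(dT) RT → PCR → 6-FAM extension → HpaI digest → CE fluorescence. Bidirectional fit, DMSO negative control.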

A short description of assay [3]: ATG_DR4_LXR_CIS: Attagene CIS-FACTORIAL HepG2 Assay for human Liver X Receptor (LXR), DR4 submotif (AID 2282929). The following applies: HepG2 Attagene DR4 cis-reporter, mRNA transcription; actives raise or lower the signal. In a few lines: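 Measures endogenous transcription factor activity via a DR4-driven reporter transcript in human HepG2 cells. Compounds incubated 24 h; mRNA quantified by RT-PCR and capillary electrophoresis, analysed as gain or loss of signal versus DMSO.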

For assay [4], the target named is Aryl hydrocarbon receptor (Homo sapiens) (UniProt P35869). Kind of assay: ATG_Ahr_CIS: Attagene CIS-FACTORIAL HepG2 Assay for human Aryl Hydrocarbon Receptor (Ahr) (AID 2282930). The settings on record: HepG2 AhR cis-factorial reporter transcription; actives raise or lower the signal. The method, boiled down: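 Read-out: reporter mRNA quantified by RT-PCR with fluorescent primer extension and capillary electrophoresis. Human HepG2 liver cells carried transfected cis-promoter reporter units and were exposed to chemical for 24 h; gain or loss fitted relative to DMSO.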
Sequence of Aryl hydrocarbon receptor (Homo sapiens) (P35869 whole entry, looked up): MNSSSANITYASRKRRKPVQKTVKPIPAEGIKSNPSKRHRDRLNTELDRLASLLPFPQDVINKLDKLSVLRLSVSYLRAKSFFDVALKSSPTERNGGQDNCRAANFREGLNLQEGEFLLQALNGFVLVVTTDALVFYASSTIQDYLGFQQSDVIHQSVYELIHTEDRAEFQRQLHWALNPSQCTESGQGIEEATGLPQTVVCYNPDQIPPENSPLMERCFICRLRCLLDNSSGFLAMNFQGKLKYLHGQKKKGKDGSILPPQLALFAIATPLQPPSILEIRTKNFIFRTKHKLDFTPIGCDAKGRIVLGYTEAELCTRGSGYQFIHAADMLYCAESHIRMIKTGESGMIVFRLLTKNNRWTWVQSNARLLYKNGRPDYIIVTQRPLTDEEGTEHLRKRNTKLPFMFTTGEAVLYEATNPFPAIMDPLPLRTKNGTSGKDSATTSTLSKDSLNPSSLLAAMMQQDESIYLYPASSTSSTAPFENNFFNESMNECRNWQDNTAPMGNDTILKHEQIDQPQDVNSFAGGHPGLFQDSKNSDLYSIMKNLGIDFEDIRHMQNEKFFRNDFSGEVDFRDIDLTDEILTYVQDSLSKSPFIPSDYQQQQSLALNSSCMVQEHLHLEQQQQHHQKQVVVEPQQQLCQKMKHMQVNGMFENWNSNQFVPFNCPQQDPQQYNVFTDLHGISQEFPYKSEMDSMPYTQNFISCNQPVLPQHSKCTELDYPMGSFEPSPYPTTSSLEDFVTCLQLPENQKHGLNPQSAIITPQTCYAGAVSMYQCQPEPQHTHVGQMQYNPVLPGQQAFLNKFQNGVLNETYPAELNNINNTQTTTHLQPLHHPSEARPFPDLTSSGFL

Assay [5] in a line: ATG_AP_1_CIS: Attagene CIS-FACTORIAL HepG2 Assay for human Activator Protein 1 (AP-1) (AID 2282931). The settings on record: HepG2 Attagene cis-factorial AP-1 reporter mRNA; actives raise or lower the signal. The method, boiled down:
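Bidirectional concentration-response fitting against DMSO controls. Underlying signal: reporter mRNA from cis-promoter constructs in transiently transfected HepG2, measured after 24 h by RT-PCR and capillary electrophoresis.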

Assay [6] is described as follows: ATG_AP_2_CIS: Attagene CIS-FACTORIAL HepG2 Assay for human Activator Protein 2 (AP-2) (AID 2282932). The following applies: HepG2 AP-2 cis-reporter, Attagene transcription factor profiling; actives raise or lower the signal. In a few lines: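 Read-out: fluorescent reporter mRNA via RT-PCR and capillary electrophoresis, 24 h post-dose in transiently transfected HepG2. Endogenous factors drive cis-promoter reporters; gain or loss of signal fitted bidirectionally against DMSO.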

A short description of assay [7]: ATG_BRE_CIS: Attagene CIS-FACTORIAL HepG2 Assay for human Bone Morphogenetic Protein (BMP) Response Element (BRE) (AID 2282933). The settings on record: HepG2 BMP response element reporter, Attagene transcription factor profiling; actives raise or lower the signal. The method, boiled down:
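Endogenous transcription factor activity at a BMP response element was monitored in transfected HepG2 cells 24 h after dosing. Fluorescent RT-PCR products were resolved by capillary electrophoresis, and activity was fitted in both directions versus DMSO.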

The target of assay [8] is Transcription factor E2F1 (Homo sapiens) (UniProt Q01094). Kind of assay: ATG_E2F_CIS: Attagene CIS-FACTORIAL HepG2 Assay for human E2F Transcription Factor 1 (AID 2282935). The following applies: HepG2 Attagene cis-reporter, E2F reporter RNA transcripts; actives raise or lower the signal. The method, boiled down: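 Transient MRTU transfection of HepG2; 24 h compound exposure; RNA → oligo(dT) RT → PCR → FAM label → HpaI cut → CE fluorescence. Gain/loss of signal fit against DMSO.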
Sequence of Transcription factor E2F1 (Homo sapiens) (Q01094 whole entry, looked up): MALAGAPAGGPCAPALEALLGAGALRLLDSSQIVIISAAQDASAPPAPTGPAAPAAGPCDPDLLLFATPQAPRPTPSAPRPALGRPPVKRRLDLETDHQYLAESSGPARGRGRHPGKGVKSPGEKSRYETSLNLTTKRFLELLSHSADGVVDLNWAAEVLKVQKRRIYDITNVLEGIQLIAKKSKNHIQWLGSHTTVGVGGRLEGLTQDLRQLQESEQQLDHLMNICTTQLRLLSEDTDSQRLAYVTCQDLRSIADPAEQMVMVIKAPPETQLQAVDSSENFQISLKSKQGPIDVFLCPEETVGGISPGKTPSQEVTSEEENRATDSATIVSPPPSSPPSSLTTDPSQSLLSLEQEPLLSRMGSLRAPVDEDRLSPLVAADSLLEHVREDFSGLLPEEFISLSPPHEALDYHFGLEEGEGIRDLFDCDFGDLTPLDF

Assay [9] is described as follows: ATG_E_Box_CIS: Attagene CIS-FACTORIAL HepG2 Assay for human Enhancer Box (E-box) (AID 2282936). The following applies: HepG2 E-box cis-reporter transcription, actives raise or lower the signal. The method, boiled down:
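Transiently transfected HepG2, endogenous TF-driven reporters, 24 h dosing. Readout: RT-PCR plus capillary electrophoresis of fluorescent reporter fragments. Gain or loss of signal fitted bidirectionally against DMSO baseline.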

Assay [10] can be described thus: ATG_M_61_CIS: Attagene CIS-FACTORIAL HepG2 Assay for M61 Transcription Factor (Internal Marker) (AID 2282937). The following applies: HepG2 Attagene CIS-FACTORIAL M61 internal marker reporter; actives raise or lower the signal. The method, boiled down:
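Fluorescence from labelled cDNA fragments, separated by capillary electrophoresis, quantifies reporter induction. HepG2 cells bearing transiently transfected cis-promoter MRTUs were incubated with test chemical for 24 h; DMSO defined baseline for gain/loss fitting.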

Assay [11] is described as follows: ATG_M_19_CIS: Attagene CIS-FACTORIAL HepG2 Assay for M19 Transcription Factor (Internal Marker) (AID 2282939). The settings on record: HepG2 Attagene CIS-FACTORIAL M19 internal marker reporter; actives raise or lower the signal. The method, boiled down: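 Background-control endpoint from a multiplexed HepG2 reporter panel. Cells carrying cis-regulated reporter constructs are treated 24 h, then reporter transcripts are amplified, fluorescently labelled and sized by capillary electrophoresis. DMSO defines baseline.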

The nature of assay [12]: ATG_Ets_CIS: Attagene CIS-FACTORIAL HepG2 Assay for human Erythroblast Transformation Specific (ETS) (AID 2282941). The settings on record: HepG2 ETS cis-reporter transcription, actives raise or lower the signal. In a few lines: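 Cis-regulated reporter mRNA induction in HepG2 (transient transfection), 24 h exposure, RT-PCR plus capillary electrophoresis detection; DMSO serves as negative control and baseline.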

Assay [13] concerns the target Hepatocyte nuclear factor 3-beta (Homo sapiens) (UniProt Q9Y261). Kind of assay: ATG_FoxA2_CIS: Attagene CIS-FACTORIAL HepG2 Assay for human Forkhead box A2 (FOXA2) (AID 2282942). The following applies: HepG2 cis-reporter transcription factor activity, 24 h; actives raise or lower the signal. The method, boiled down: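 In transiently transfected human HepG2 cells, promoter-driven reporter mRNA levels after 24 h chemical exposure are determined via RT-PCR with capillary electrophoresis. DMSO serves as baseline for bidirectional fitting.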

Assay [14] can be described thus: ATG_FoxO_CIS: Attagene CIS-FACTORIAL HepG2 Assay for human Forkhead box O (FoxO) (AID 2282943). The settings on record: HepG2 Attagene cis-reporter, FoxO element, mRNA; actives raise or lower the signal. The method, boiled down:
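Read-out: fluorescence of 6-FAM-labelled reporter cDNA fragments resolved by capillary electrophoresis. Transiently transfected HepG2 cells were dosed for 24 h; activity fitted in both directions relative to DMSO controls.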

Assay [15] is described as follows: ATG_GLI_CIS: Attagene CIS-FACTORIAL HepG2 Assay for human Zinc Finger Protein GLI1 (AID 2282945). The settings on record: HepG2, Attagene cis-factorial reporter mRNA, GLI element; actives raise or lower the signal. The method, boiled down:
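Transiently transfected HepG2 cells report endogenous transcription factor activity via cis-element-driven reporter units. After 24 h compound exposure, reporter mRNA was measured by RT-PCR with capillary electrophoresis; bidirectional fitting against DMSO baseline.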

Assay [16] has as its target Bile acid receptor (Homo sapiens) (UniProt Q96RI1). Description: ATG_IR1_CIS: Attagene CIS-FACTORIAL HepG2 Assay for human Nuclear Receptor Subfamily 1 Group H Member 4 (NR1H4), IR1 submotif (AID 2282946). The settings on record: IR1 reporter transcription, actives raise or lower the signal. The method, boiled down: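 Fluorescence of capillary-separated, HpaI-digested RT-PCR reporter products gave IR1-element mRNA induction in HepG2 cells 24 h after dosing. Endogenous transcription factors drove the cis-regulated reporters; activity was fitted bidirectionally against DMSO.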

Assay [17] addresses Retinoic acid receptor alpha (Homo sapiens) (UniProt P10276). Kind of assay: ATG_DR5_RAR_CIS: Attagene CIS-FACTORIAL HepG2 Assay for human Retinoic Acid Receptor Alpha (RARE), DR5 submotif (AID 2282934). The settings on record: HepG2 Attagene cis-factorial RARE DR5 reporter, mRNA; actives raise or lower the signal. The method, boiled down: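 Read-out: DR5-driven reporter transcript measured by RT-PCR, 6-FAM primer extension, HpaI digest and capillary electrophoresis. Human HepG2 liver cells carry transiently transfected cis-element reporter constructs; dosing lasts 24 h. Gain or loss of signal fitted against DMSO baseline.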

Assay [18] can be described thus: ATG_EGR_CIS: Attagene CIS-FACTORIAL HepG2 Assay for human Early Growth Response 1 (EGR1) (AID 2282938). The following applies: HepG2 Attagene CIS-FACTORIAL EGR reporter mRNA; actives raise or lower the signal. The method, boiled down:
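Cell-based multiplex transcription assay: HepG2 carrying transfected cis-element reporter units, 24 h chemical treatment. Fluorescence from capillary electrophoresis of RT-PCR products gives mRNA levels; fitting is bidirectional relative to DMSO.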

The nature of assay [19]: ATG_GATA_CIS: Attagene CIS-FACTORIAL HepG2 Assay for human GATA Binding Protein (AID 2282944). The following applies: HepG2 GATA cis-element reporter, Attagene multiplex mRNA; actives raise or lower the signal. In a few lines: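 Endogenous transcription factor activity was captured through cis-promoter-driven reporters in transfected HepG2 cells. After 24 h exposure, reporter transcripts were quantified by RT-PCR with fluorescent capillary electrophoresis, and responses fitted both directions against DMSO.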

For assay [20], the target named is CCAAT/enhancer-binding protein beta (Homo sapiens) (UniProt P17676). Kind of assay: ATG_C_EBP_CIS: Attagene CIS-FACTORIAL HepG2 Assay for human CCAAT/Enhancer Binding Protein (C/EBP) beta (AID 2282927). The settings on record: HepG2 Attagene cis-factorial transcription factor reporter; actives raise or lower the signal. The method, boiled down:
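Transiently transfected HepG2 (MRTU library, endogenous TF-driven promoters); 24 h dosing; total RNA → oligo(dT) RT → PCR → 6-FAM primer extension → HpaI digest → CE; fit bidirectionally vs DMSO.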

Activity calls are given as the source filed them. How the source made its calls: active means hit-call score of the fitted dose curve at least 0.9, where 1 is the maximum; inactive means score below 0.9.

Sequence of Retinoic acid receptor alpha (Homo sapiens) (P10276 whole entry, looked up): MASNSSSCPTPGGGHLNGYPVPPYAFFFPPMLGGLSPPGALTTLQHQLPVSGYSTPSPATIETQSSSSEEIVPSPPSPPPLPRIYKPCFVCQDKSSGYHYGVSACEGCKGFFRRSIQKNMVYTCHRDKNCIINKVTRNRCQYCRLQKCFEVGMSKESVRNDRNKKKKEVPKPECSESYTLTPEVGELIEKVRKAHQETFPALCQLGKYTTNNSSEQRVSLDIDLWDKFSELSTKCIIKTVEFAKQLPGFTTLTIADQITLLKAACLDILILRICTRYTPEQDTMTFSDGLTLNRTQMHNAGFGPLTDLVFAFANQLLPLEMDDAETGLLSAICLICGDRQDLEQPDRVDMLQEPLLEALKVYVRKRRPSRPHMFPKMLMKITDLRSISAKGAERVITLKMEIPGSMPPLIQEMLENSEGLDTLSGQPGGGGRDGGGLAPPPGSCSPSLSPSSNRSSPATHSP
Sequence of Hepatocyte nuclear factor 3-beta (Homo sapiens) (Q9Y261 whole entry, looked up): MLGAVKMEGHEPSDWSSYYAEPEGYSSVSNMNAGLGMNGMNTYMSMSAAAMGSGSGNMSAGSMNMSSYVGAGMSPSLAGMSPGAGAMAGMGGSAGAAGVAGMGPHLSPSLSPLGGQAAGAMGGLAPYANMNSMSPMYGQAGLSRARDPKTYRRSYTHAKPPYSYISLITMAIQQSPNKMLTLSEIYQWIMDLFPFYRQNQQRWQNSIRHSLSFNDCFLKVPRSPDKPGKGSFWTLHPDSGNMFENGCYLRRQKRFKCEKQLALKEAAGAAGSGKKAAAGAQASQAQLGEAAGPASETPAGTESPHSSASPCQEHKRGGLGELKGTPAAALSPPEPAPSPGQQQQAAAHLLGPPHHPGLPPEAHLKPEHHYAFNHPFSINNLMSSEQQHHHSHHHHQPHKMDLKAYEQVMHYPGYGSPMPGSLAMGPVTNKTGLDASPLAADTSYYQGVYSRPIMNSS
Sequence of CCAAT/enhancer-binding protein beta (Homo sapiens) (P17676 whole entry, looked up): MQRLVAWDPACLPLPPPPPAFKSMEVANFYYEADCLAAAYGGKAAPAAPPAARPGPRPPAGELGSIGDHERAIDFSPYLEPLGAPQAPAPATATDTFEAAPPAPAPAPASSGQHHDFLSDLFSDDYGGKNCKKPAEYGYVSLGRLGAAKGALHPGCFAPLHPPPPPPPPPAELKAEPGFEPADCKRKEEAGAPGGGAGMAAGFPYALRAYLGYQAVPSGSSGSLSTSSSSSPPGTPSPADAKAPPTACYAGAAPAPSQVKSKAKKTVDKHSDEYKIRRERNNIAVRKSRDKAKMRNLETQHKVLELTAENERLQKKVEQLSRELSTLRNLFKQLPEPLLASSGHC
Sequence of Bile acid receptor (Homo sapiens) (Q96RI1 whole entry, looked up): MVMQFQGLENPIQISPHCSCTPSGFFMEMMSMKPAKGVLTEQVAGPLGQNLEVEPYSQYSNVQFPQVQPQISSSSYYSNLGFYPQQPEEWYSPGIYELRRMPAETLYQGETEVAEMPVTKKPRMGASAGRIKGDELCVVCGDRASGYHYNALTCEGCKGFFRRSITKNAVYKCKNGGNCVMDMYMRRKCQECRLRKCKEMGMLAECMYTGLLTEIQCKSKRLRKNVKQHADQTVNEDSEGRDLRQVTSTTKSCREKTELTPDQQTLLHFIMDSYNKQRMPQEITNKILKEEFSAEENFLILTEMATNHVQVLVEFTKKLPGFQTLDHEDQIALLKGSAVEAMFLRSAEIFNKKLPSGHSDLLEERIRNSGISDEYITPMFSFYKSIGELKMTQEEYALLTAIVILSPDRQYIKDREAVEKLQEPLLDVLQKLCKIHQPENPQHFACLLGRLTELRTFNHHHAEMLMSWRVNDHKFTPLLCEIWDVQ

Regarding `C=Cc1ccncc1`, the result in assay [1], in assay [3], in assay [4], in assay [5], in assay [6] and in assay [7] was inactive. Further, the call in assay [8], in assay [10], in [11], in assay [13], in assay [15] and in assay [16] was inactive. The AC50 in assay [2] was 100 µM (active); in assay [9], 46.1 µM (active); in [12], 57.3 µM (active); in assay [14], 43.4 µM (active).

For the molecule `COc1cccc(OC)c1O`, the molecule was called inactive in [1], in [2], in assay [3], in assay [4], in [5] and in [6]. In addition, the outcome in [7], in assay [17], in assay [8], in [9], in assay [10] and in assay [18] was inactive. Further, the outcome in assay [11], in [12], in assay [13], in [14], in assay [19] and in [15] was inactive. Besides, the call in assay [16] was inactive.

Turning to `CC(O)C1CCCCC1` (stereo unspecified), the result in assay [20], in assay [2], in assay [3], in assay [4], in assay [5] and in [6] was inactive. Further, the result in assay [7], in [17], in assay [8], in [9], in assay [10] and in assay [18] was inactive. Also, the molecule was called inactive in assay [11], in assay [12], in assay [13] and in assay [14].

For `C=CCCC(=O)/C=C/C1C(C)=CCCC1(C)C` (stereo unspecified), the molecule was classed as inactive in assay [1], in [6], in [7], in [8], in assay [10] and in assay [18]. Also, the outcome in assay [11], in assay [12], in [13], in assay [14], in [19] and in assay [15] was inactive. The AC50 in [2] is 140 µM (active); in [3] it was 175 µM (active); in assay [4], 53.2 µM (active); in assay [5], 121 µM (active); in assay [9], 160 µM (active).

Regarding `CCCC(C)=O`, the call in assay [1], in assay [2], in assay [3], in [5], in [7] and in assay [17] was inactive. In addition, the molecule was classed as inactive in [8], in assay [9], in assay [10], in [11], in assay [12] and in assay [13]. The result in assay [14], in assay [19], in [15] and in assay [16] was inactive.

For `CC1(C)C(=O)N(Cl)C(=O)N1Br`, the outcome in [20], in assay [2], in assay [3], in [4], in [5] and in assay [6] was inactive. In addition, the call in [7], in assay [17], in assay [9], in assay [10], in [18] and in assay [11] was inactive. In addition, the outcome in [12], in assay [13], in assay [14], in [19], in assay [15] and in [16] was inactive.

As for `CCOC(=O)[C@@H](C)Oc1ccc(Oc2nc3ccc(Cl)cc3o2)cc1`, the outcome in assay [20], in [2], in assay [4], in assay [5], in assay [17] and in assay [8] was inactive. The call in assay [18], in [11], in [12], in assay [13], in [19] and in assay [15] was inactive. For the same molecule, the call in [16] was inactive. For the same molecule, the AC50 in assay [7] was 156 µM (active).

Regarding `Cc1[nH]c(=O)c(C#N)cc1-c1ccncc1`, the outcome in [20], in assay [4], in [5], in [6], in assay [7] and in assay [17] was inactive. The result in assay [8], in assay [18], in [11], in [12], in assay [13] and in [14] was inactive. In addition, the call in assay [19] and in assay [15] was inactive. Besides, in assay [2], the AC50 is 24.3 µM (active).

Usually AC50 stands for the concentration at which the activity in the assay is half-maximal.

The record behind these values is PubChem BioAssay (EPA / NIEHS).
